In PubChem BioAssay (NCI):
The panel holds about 83,000 compounds, 20% with a hit somewhere; the sample as a whole holds those more often.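 Plates (96-well) were seeded with cells, treated with compound at one concentration, and incubated for 48 hours before percent growth was determined.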 Active and inactive are the calls of the source. Rule for the calls: active = growth percent below 10; inactive = the rest.

What was measured:
Assay in all cases: NCI-60 one-dose screen, 48 h (100 = growth as untreated, 0 = no growth, -100 = all killed)
Conditions in all cases: 10 µM unless noted
HCT-15 colon = system: HCT-15 colon
HT29 colon = system: HT29 colon
SNB-75 CNS = system: SNB-75 CNS
SNB-19 CNS = system: SNB-19 CNS
U251 CNS = system: U251 CNS
PC-3 prostate = system: PC-3 prostate
SK-MEL-5 melanoma = system: SK-MEL-5 melanoma
LOX IMVI melanoma = system: LOX IMVI melanoma
SK-MEL-28 melanoma = system: SK-MEL-28 melanoma

Measured: growth

Cn1c(=O)c2c(ncn2CC(=O)Nc2ccc(S(N)(=O)=O)cc2)n(C)c1=O
inactive: HCT-15 colon 106% | HT29 colon 94.8% | SNB-75 CNS 87.8% | SNB-19 CNS 102% | U251 CNS 96.6% | PC-3 prostate 83.4% | SK-MEL-5 melanoma 111% | LOX IMVI melanoma 97.6% | SK-MEL-28 melanoma 115%

COC(=O)[C@]12CC[C@@H](C)[C@H](C)[C@@H]1C1=CC[C@@H]3[C@@]4(C)CC(=O)[C@H](OC(=O)c5ccco5)[C@@]5(C)COC(=C45)C[C@@]3(C)[C@]1(C)CC2
active: SK-MEL-5 melanoma -46.1% | LOX IMVI melanoma 6.2%
inactive: HCT-15 colon 24.1% | HT29 colon 20.1% | SNB-75 CNS 41.7% | SNB-19 CNS 40.4% | U251 CNS 24.9% | PC-3 prostate 17.3% | SK-MEL-28 melanoma 33%

Cc1cc(N(CCCNc2ccnc3cc(Cl)ccc23)Cc2ccco2)nc(Cl)n1
inactive: HCT-15 colon 48.5% | HT29 colon 22.1% | SNB-75 CNS 66% | SNB-19 CNS 75.1% | U251 CNS 60.7% | PC-3 prostate 49% | LOX IMVI melanoma 42.2% | SK-MEL-28 melanoma 77.7%
active: SK-MEL-5 melanoma -8.23%

Cc1cc(Cl)nc(N(CCNc2ccnc3cc(Cl)ccc23)Cc2ccco2)n1
inactive: HCT-15 colon 35.7% | HT29 colon 30.3% | SNB-75 CNS 81.5% | SNB-19 CNS 37.9% | U251 CNS 17.9% | PC-3 prostate 34.1% | SK-MEL-5 melanoma 42.9% | LOX IMVI melanoma 22.5%
active: SK-MEL-28 melanoma 3.02%

Cn1cc(-c2csc(-c3cn(CCN)c4ccc(Br)cc34)n2)c2cccnc21
inactive: HCT-15 colon 36.5% | HT29 colon 47.2% | SNB-75 CNS 73.4% | SNB-19 CNS 74.1% | U251 CNS 63.1% | PC-3 prostate 66.3% | SK-MEL-5 melanoma 86.8% | LOX IMVI melanoma 53.5% | SK-MEL-28 melanoma 100%
